# Compound activity from PubChem.
# APOBEC3G inh = APOBEC3G DNA deaminase inhibitors, primary screen, biochemical, fluorescence, single-stranded DNA substrate, uHTS; 0.28% of 330,000 active; recombinant A3G, ssDNA deamination FAM/TAMRA fluorescence; inhibition, % at 20 µM;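 active = inhibition of at least 40% at 20 µM, with no more than 30% in the related APOBEC3A deaminase screen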;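 note: plate controls were DMSO wells with A3G for no effect and wells lacking A3G enzyme for full effect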
# Target sequence (Q9HC16 whole entry, looked up): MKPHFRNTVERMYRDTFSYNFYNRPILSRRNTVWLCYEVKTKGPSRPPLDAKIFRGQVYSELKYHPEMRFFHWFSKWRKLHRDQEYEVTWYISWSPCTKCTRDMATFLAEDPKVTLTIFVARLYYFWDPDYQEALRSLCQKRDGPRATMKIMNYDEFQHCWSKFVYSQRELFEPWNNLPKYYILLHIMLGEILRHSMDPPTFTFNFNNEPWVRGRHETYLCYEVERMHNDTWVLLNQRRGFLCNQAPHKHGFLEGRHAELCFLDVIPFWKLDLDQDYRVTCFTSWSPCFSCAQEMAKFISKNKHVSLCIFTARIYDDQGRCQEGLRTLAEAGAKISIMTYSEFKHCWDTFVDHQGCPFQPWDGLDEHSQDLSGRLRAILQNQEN
# APOBEC3A inh = APOBEC3A ssDNA deaminase inhibitors, primary screen, selectivity assay for APOBEC3G inhibitor project, biochemical, FAM/TAMRA oligo cleavage fluorescence; recombinant A3A, FAM/TAMRA ssDNA deamination fluorescence; 0.41% of 330,000 active; inhibition, % at 20 µM; DNA dC->dU-editing enzyme APOBEC-3A (Homo sapiens), P31941;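 active = at least 40% inhibition at 20 µM here, with at most 30% in a related deaminase screen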;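 note: plate controls were A3A with DMSO for no effect and wells lacking A3A enzyme for full effect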
# Target sequence (P31941 whole entry, looked up): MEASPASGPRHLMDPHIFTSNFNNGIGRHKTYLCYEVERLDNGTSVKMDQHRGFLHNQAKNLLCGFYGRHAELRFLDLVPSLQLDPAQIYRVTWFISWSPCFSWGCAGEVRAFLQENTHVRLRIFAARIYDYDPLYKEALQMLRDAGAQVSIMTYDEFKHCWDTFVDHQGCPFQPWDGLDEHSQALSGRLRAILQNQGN
# PfM18AAP inh-1 = PfM18AAP inhibitors, malaria aminopeptidase, primary screen, biochemical, QFRET, recombinant enzyme; H-Glu-NHMec fluorogenic cleavage; inhibition, % at 7.35 µM; 1.2% of 290,000 active;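 active = inhibition above the campaign mean inhibition over all tested compounds plus 3 SD, cut at about 28% in these data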;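 note: 0% = plate median of test compound wells and 100% = 2 mM ZnCl2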
# PfG6PD inh = PfG6PD enzyme inhibitors, primary screen, biochemical, fluorescence intensity, uHTS | glucose-6-phosphate dehydrogenase-6-phosphogluconolactonase (Plasmodium falciparum 3D7) | PfGluPho enzyme, NADPH resazurin-diaphorase fluorescence | inhibition, % at 20 µM | 0.78% of 350,000 active;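 active = inhibition reaching at least a set limit at 20 µM in the primary screen, cut at about 59% in these data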;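 note: 0% = DMSO wells with substrate and 100% = DMSO wells lacking glucose-6-phosphate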
# CR mimetic SO = reduction of superoxide in aged yeast, primary screen, HTS. superoxide response (% of plate mean), % at 10 µM. S. cerevisiae aged cells, superoxide DHE fluorescence; stronger effect = lower value. 0.18% of 330,000 active. AID 2690, 2010;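 active = superoxide response under a set limit, about three screen SD below normal, cut at about 65% in these data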;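 note: yeast aged for seven days with compound at 30 °C before DHE staining; 100% = average MFI of all compound-treated wells on the plate with controls excluded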
# PfM18AAP inh-2 = PfM18AAP inhibitors, malaria aminopeptidase, confirmation, biochemical, QFRET, recombinant enzyme, triplicate. 28% of 2,400 active. H-Glu-NHMec fluorogenic cleavage. inhibition, % at 7.35 µM. AID 2170, 2009. shares compounds with PfM18AAP inh-1;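 active = mean inhibition over replicate wells above the hit cutoff set for the earlier primary screen, cut at about 29% in these data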;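 note: 0% = median of test compound wells and 100% = 2 mM ZnCl2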
# CTSL1 counter = cathepsin L1 inhibitors, retest, confirmation, counter-screen for PFM18AAP inhibitor project, biochemical, QFRET, triplicate. shares compounds with PfM18AAP inh-1. purified cathepsin L1, Z-Leu-Arg-MCA fluorescence. inhibition, % at 5.96 µM. 2,400 tested, under 10 active. AID 2178, 2009;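 active = average inhibition across replicates above the hit cutoff set in the earlier primary screen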;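 note: 0% = median of test compound wells and 100% = Z-Phe-Ala-diazomethylketone 1 µM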
# The depositor's hits bear a star; x = no result shown. Sampled rows, rich in hits. Any-hit rate of the full collection: about 2.4%.
SMILES,APOBEC3G inh,APOBEC3A inh,PfM18AAP inh-1,PfG6PD inh,CR mimetic SO,PfM18AAP inh-2,CTSL1 counter
Nc1nc(-c2ccco2)c(-c2ccco2)s1,23,19,38*,41,85,-49,-4
O=S(=O)(NNC(=S)Nc1ccc(S(=O)(=O)Nc2ncccn2)cc1)c1ccc(Br)cc1,-10,-3,41*,-29,98,-45,-9
Fc1ccccc1/C=N/n1cc(-c2ccccc2)[nH]c1=S,-8,-5,46*,48,86,41*,0
CC(C(=O)NCC(=O)Nc1ccc(F)c(F)c1F)N1CCN(Cc2ccc(C#N)cc2)CC1 (stereo unspecified),-10,-3,x,8,102,x,x
CCC(=O)/C=C1/Sc2ccccc2N1CC,-11,-7,54*,53,96,7,4
CC(=O)N(Cc1ccccc1)C(CC(=O)NCc1ccccc1)C(=O)O (stereo unspecified),x,x,x,-2,x,x,x
CS(=O)(=O)N(CC(=O)NCCc1ccccc1)C1CCCCC1,-5,-5,3,0,97,x,x
CCOc1ccccc1/C=N/NC(=O)C[n+]1ccccc1,-8,-3,x,5,94,x,x
O=C1c2ccccc2C(=O)N1CSc1ncccn1,1,1,46*,-18,93,-58,2
Cc1ccc(C(=O)NC(=S)Nn2cnnc2)cc1,-7,-3,84*,29,103,60*,-2
CCCCOc1ccc(C(=O)NCC(=O)NCCOc2ccccc2OC)cc1,-7,-5,x,-3,85,x,x
O=C(NNc1nc2ccccc2s1)Nc1ccc(F)cc1,3,-7,60*,7,107,34*,-4
Cc1ccccc1NC(=O)C(=O)NNC(=O)COc1ccc2ccccc2c1,-4,0,2,-16,92,x,x
COC(=O)CN(n1cnnc1)S(=O)(=O)c1ccc(C)cc1,-5,-6,84*,-3,117,79*,-13
N#C/C(=C\c1c(Oc2ccccc2F)nc2ccccn2c1=O)C(=O)NC1CCS(=O)(=O)C1 (stereo unspecified),-3,-3,7,9,88,x,x
CCOC(=O)c1ccc(N(CCC2CO2)S(=O)(=O)c2ccc(C)cc2)cc1 (stereo unspecified),x,x,x,-29,x,x,x
Oc1cc2c(cc1CN1CCc3ccccc3C1)OCO2,-8,-3,37*,33,104,12,-6
NNc1ccc(S(=O)(=O)N2CCCCC2)cn1,-3,0,33*,3,99,31*,1
COc1cc(C#N)ccc1OCC(=O)Nc1cccc(S(=O)(=O)N(C)c2ccccc2)c1,x,x,x,-3,x,x,x
CCNc1nc(NCC)nc(Nn2cnnc2)n1,-2,-2,32*,0,92,26,3
O=C(CNc1ccc2ccccc2c1)N/N=C/c1ccc(OC(=O)/C=C/c2ccco2)cc1,7,5,17,29,94,x,x
S=C(NCCc1ccccc1)Nc1ccccn1,-11,1,25,16,128,x,x
O=C1N/C(=N\c2ccccn2)SC1Cc1ccccc1Cl (stereo unspecified),5,2,7,-12,123,x,x
CN(Cc1ccccc1)CC1C2CCC(C2)C1O (stereo unspecified),x,x,x,-8,x,x,x
Cc1nc2c(C)cccn2c1C(=O)N/N=C/c1ccccc1[N+](=O)[O-],-9,-2,40*,-10,105,-41,-3
SMILES,APOBEC3G inh,APOBEC3A inh,PfM18AAP inh-1,PfG6PD inh,CR mimetic SO,PfM18AAP inh-2,CTSL1 counter
CNC(=O)/C(=C\c1ccc([N+](=O)[O-])cc1)NC(C)=O,-3,-1,5,-12,87,x,x
CC(Sc1ccc(S(=O)(=O)N2CCOCC2)cn1)C(=O)Nc1ccc(Cl)cc1Cl (stereo unspecified),-6,-1,x,10,99,x,x
CCN1CCN(c2c(/C=C3\SC(=S)N(Cc4ccco4)C3=O)c(C)c(C#N)c(=O)n2C)CC1,-4,4,24,31,69,x,x
CC(C)N1CCN(S(=O)(=O)c2ccc3ccccc3c2)CC1,-1,-3,0,-2,113,x,x
CCN(CCCNC(=O)C1CCN(S(=O)(=O)c2c(C)[nH]c(=O)[nH]c2=O)CC1)c1cccc(C)c1,-7,-1,32*,7,104,-23,-2
NS(=O)(=O)c1ccc(NC(=S)N2CCN(C(=O)C3CCCO3)CC2)cc1 (stereo unspecified),9,-1,47*,43,106,1,1
COc1cc(OC)c(-c2c3cc(O)c(=O)cc-3oc3cc(O)c(O)cc23)cc1OC,-11,1,44*,-91,94,26,-1
CCNC(=S)NNC(=O)c1cccs1,0,4,36*,-6,105,13,1
S=c1[nH]nc(-c2ccccn2)n1/N=C/c1ccco1,-3,1,0,13,78,x,x
CCOc1ccc(/C=N/NC(=O)c2ccccc2O)cc1CN1CC2CC(C1)c1cccc(=O)n1C2 (stereo unspecified),-13,-3,x,-6,125,x,x
O=C(Cc1ccccc1)Nc1nc(=O)c2ccccc2s1,-5,-3,40*,-13,124,-53,-11
O=C(NCc1cccnc1)NC1(C(F)(F)F)Oc2ccc(Cl)cc2O1 (stereo unspecified),-9,-6,80*,-6,98,83*,-1
CCCCCC(=O)NNC(=S)NC(=O)c1ccccc1[N+](=O)[O-],-9,1,12,-24,113,x,x
CCN1CCN(C(=S)c2ccc(OC)cc2)CC1,11,0,45*,48,97,13,1
CCN(C[C@H]1N[C@@](Cc2ccccc2)(C(=O)OC)[C@H]2C(=O)N(Cc3ccccc3)C(=O)[C@@H]12)C(=O)Nc1ccc(C(F)(F)F)cc1,-7,-7,x,29,112,x,x
O=C(Cn1ncc(Cl)c(Cl)c1=O)Nc1ccc2c(c1)OCO2,10,8,x,15,148,x,x
CCOC(=O)c1c(NC(=O)OC)sc(C(=O)N(CC)CC)c1C,3,-1,33*,22,91,-1,-6
